For 14 compounds, AC50 and outcome results are on record in PubChem BioAssay (EPA / NIEHS).

The structures appear in SMILES notation. Results filed as inconclusive are left out. The source made the active and inactive calls. Rule for the calls: active = hit-call score of the fitted dose curve at least 0.9, where 1 is the maximum; inconclusive = response in the unintended direction; inactive = score below 0.9.

Sequence of human Opioid Receptor Mu (Opiate Mu), OPRM1 (gene 4988) (P35372 whole entry, looked up): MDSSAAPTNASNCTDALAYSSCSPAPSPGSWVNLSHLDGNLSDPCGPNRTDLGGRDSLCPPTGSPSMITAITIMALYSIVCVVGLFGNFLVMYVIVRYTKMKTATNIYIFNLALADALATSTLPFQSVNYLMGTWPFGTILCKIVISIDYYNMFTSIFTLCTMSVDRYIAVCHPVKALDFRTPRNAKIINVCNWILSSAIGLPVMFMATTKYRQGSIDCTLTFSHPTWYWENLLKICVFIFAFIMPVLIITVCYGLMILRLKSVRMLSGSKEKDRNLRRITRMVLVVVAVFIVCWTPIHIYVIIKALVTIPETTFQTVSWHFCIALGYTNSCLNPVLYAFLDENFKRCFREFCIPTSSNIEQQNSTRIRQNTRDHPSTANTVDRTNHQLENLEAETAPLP

The experiment addresses human Opioid Receptor Mu (Opiate Mu), OPRM1 (gene 4988) (UniProt P35372). In words: NVS_GPCR_hOpiate_mu: NovaScreen (NVS) G Protein-Coupled Receptor Assay for human Opioid Receptor Mu (Opiate Mu) (AID 2283290).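 Note: hits lower bound tracer signal versus DMSO meaning displacement of the ligand.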 Here is the method:
NVS_GPCR_hOpiate_mu is a biochemical, single-readout assay that uses extracted gene-proteins from CHO in a cell-free assay. Measurements were taken 2.5 hours after chemical dosing in a 96-well plate.NVS_GPCR_hOpiate_mu is one of one assay component(s) measured or calculated from the NVS_GPCR_hOpiate_mu assay. It is designed to make measurements of radioligand binding, a form of binding reporter, as detected with scintillation counting signals by Filter-based radiodetection technology.Data from the assay component NVS_GPCR_hOpiate_mu was analyzed into 1 assay endpoint. This assay endpoint, NVS_GPCR_hOpiate_mu, was analyzed in the positive analysis fitting direction relative to DMSO as the negative control and baseline of activity. Using a type of binding reporter, loss-of-signal activity can be used to understand changes in the binding as they relate to the gene OPRM1. Furthermore, this assay endpoint can be referred to as a primary readout, because the performed assay has only produced 1 assay endpoint. To generalize the intended target to other relatable targets, this assay endpoint is annotated to the gpcr intended target family, where the subfamily is rhodopsin-like receptor.
Binding assays used specific radioligands (tritiated, iodinated) with non-radioactive competitive displacement ligands in agonist or antagonist protocols (as indicated) and various reference compounds and inhibitors to titrate specific binding to receptors and transporters. Most enzyme assays (CYPs, kinases, phosphatases, proteases, HDACs) used recombinant protein and specific substrates (fluorescence mostly, some colorimetric and radioactive) and inhibitors, followed by a biochemical separation of substrate and product. All assays for the biochemical HTS were initially run in duplicate at a single concentration (10 uM for CYP450 assays and 25 uM for all others). […] Each assay was run with positive and negative controls, and concurrent controls on every plate. The follow-up (secondary) screen tested active chemical-pairs in concentration series, as well as a few additional assays not tested in the primary screen, some selected negative inactives, and several cases re-run in the concentration series for confirmatory purposes.
As to `CCN(CC)CCNc1ccc(CNC=O)c2sc3ccc(OC)cc3c(=O)c12`, the AC50 was 9.79 µM (active). For the compound `NC(=O)N(O)[C@@H]1C=C[C@H](Oc2cccc(Oc3ccc(F)cc3)c2)C1`, the result was inactive. Consider `CC(C)(C)c1ccc(O)c(C(C)(C)C)c1`, for which the compound was called inactive. Regarding `CC[C@H](c1ccc(O)cc1)[C@@H](CC)c1ccc(O)cc1`, the AC50 is 1.1 µM (active). As for `CCC(=C(c1ccc(O)cc1)c1ccc(OCCN(C)C)cc1)c1ccccc1`, the AC50 was 3.93 µM (active). On to `CCCCCCCCCCCCc1ccccc1S(=O)(=O)O`, for which the AC50 was 15.1 µM (active). On the same count and under the same terms, the figure for `CC#C[C@]1(O)CC[C@H]2[C@@H]3CCC4=CC(=O)CCC4=C3[C@@H](c3ccc(N(C)C)cc3)C[C@@]21C` is 0.908 µM (active).

On to `O=C(O)Cc1cc(I)c(Oc2cc(I)c(O)c(I)c2)c(I)c1`, for which the AC50 is 14.3 µM (active). The same measure, in the same setting: next, `CCCOc1sc(C(=O)N2CCC(c3cc(CN)ccc3F)CC2)c(C)c1Br`: 3.97 µM (active). Same read-out and setting: next, `CC(=O)NC1(c2cccc(F)c2)CCN(CC[C@@]2(c3ccc(Cl)c(Cl)c3)CN(c3ccccc3)C(=O)CO2)CC1`: 10.3 µM (active). `NC(=O)N1C(=O)C(C(=O)c2cc(Cl)cs2)c2cc(F)c(Cl)cc21` (centres undefined): the compound was called inactive. In the case of `CCCCCCCCCCCCCC[N+](C)(C)C`, the AC50 is 8.19 µM (active).

`CC(C)CCCCCCOC(=O)CCCCC(=O)OCCCCCCC(C)C`: the outcome was inactive.

For the compound `Cc1oc(-c2ccccc2)nc1CCOc1ccc(C[C@H](Nc2ccccc2C(=O)c2ccccc2)C(=O)O)cc1`, the outcome was inactive.

Broadly, the AC50 is the concentration giving half of the maximal activity seen.
